According to PubChem BioAssay (NCATS):
Inconclusive results are not listed. A number with no mark means an inactive call. Active and inactive are the calls of the source. The call rests on the fitted dose curve; in most records, active means well fitted cell-killing curve with a large enough effect; inconclusive means small, poorly fitted or top-dose-only effect, or effect the other way; inactive means no such curve, though single readings can be large or run the other way.

Assay: Quantitative High-Throughput drug screen in 47 multiple myeloma cell lines against the NCATS MIPE library collection: SKMM1_PLB cell viability assay (AID 1919863)
Details: SKMM1 myeloma viability, CellTiter-Glo ATP, 48 h; viability: hits give low values
How it was run: (§1)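 Myeloma cells (500/well) treated with MIPE 4.0 compounds for 48 h at 37 °C, 5% CO2. Viability read as ATP via CellTiter-Glo luminescence after 5 min at RT; DMSO-only wells = 100%, media-only = 0% viability.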
Further: nearly all actives have a fitted effect of over 35% in size.
Potency means the concentration at half of the fitted maximal effect.

Compound | viability [%] | Potency
C1=C2CCCN[C@H]2[C@@H]2C[C@H]1[C@@H]1CCCCN1C2 | 99.4 | 
CC(=Cc1csc(C)n1)[C@@H]1C[C@H]2O[C@@H]2CCC[C@H](C)[C@@H](O)[C@@H](C)C(=O)C(C)(C)[C@@H](O)CC(=O)O1 | 81.4 | 
C[C@@H]1CC[C@H]2[C@@H](C)C(=O)O[C@@H]3O[C@@]4(C)CC[C@H]1[C@]32OO4 | 103 | 
CO[C@H]1CCC(O[C@H]2C[C@H]([C@]3(C)CC[C@]4(C[C@H](O)[C@@H](C)[C@@H]([C@@H](C)C=C(C)C(=O)[C@H](C)C[C@H](C)C(=O)O)O4)O3)O[C@]3(O[C@@H]([C@H]4O[C@@](O)(CO)[C@H](C)C[C@H]4C)C[C@H]3C)[C@H]2C)O[C@H]1C (some centres not stated) |  | 1.18 µM (active)
O=c1[nH]c2ccc(Cl)cc2c(N[C@@H]2CN3CCC2CC3)c1-c1nc2ccccc2[nH]1 |  | 4.69 µM (active)
C[C@@H]1[C@H](O)[C@@H](C)C=CC=CCCC=CC=CC=CC=C[C@H](O[C@H]2O[C@@H](C)[C@H](O)[C@@H](N)[C@@H]2O)CC2O[C@](O)(C[C@@H](O)[C@H](O)CC[C@@H](O)C[C@@H](O)C[C@@H](O)CC(=O)O[C@H]1C)C[C@H](O)[C@H]2C(=O)O | 120 | 
C=C[C@@H]1CN2CCC1C[C@@H]2[C@@H](O)c1ccnc2ccccc12 (some centres not stated) |  | 23.5 µM (active)
CC1=C(O)C(=O)C=C2C1=CC=C1[C@@]2(C)CC[C@@]2(C)[C@@H]3C[C@](C)(C(=O)O)CC[C@]3(C)CC[C@]12C |  | 1.05 µM (active)
CCN1CCN(C(=O)Cc2ccc(Nc3ncc(F)c(Nc4ccc(C(=O)Nc5ccccc5Cl)cc4)n3)cc2)CC1 |  | 9.35 µM (active)
CC(C)[C@]12O[C@@H]1[C@@H]1O[C@]13[C@]1(O[C@H]1C[C@@H]1C4=C(CC[C@@]13C)C(=O)OC4)[C@H]2O | -10.1 | 
O=c1[nH]c2ccccc2n1C1CCN(Cc2ccc(-c3[nH]c4cc5ncnc5cc4nc3-c3ccccc3)cc2)CC1 |  | 20.9 µM (active)
O=C(Nc1ccncc1)C(=O)c1cn(Cc2ccc(Cl)cc2)c2ccccc12 |  | 0.418 µM (active)
COCC1(CO)C(=O)C2CCN1CC2 (configuration not stated) |  | 6.62 µM (active)
c1ccc2c(CN3CCNCC3)cccc2c1 | 106 | 
C=C[C@@H]1CN2CCC1C[C@H]2[C@H](O)c1ccnc2ccccc12 (some centres not stated) |  | 20.9 µM (active)
C=CCON=C(C[C@H]1O[C@@H]2O[C@]3(C)CC[C@@H]4[C@H](C)CC[C@@H]([C@H]1C)[C@@]24OO3)[C@H]1O[C@@H]2O[C@]3(C)CC[C@H]4[C@H](C)CC[C@@H]([C@@H]1C)[C@@]24OO3 |  | 0.264 µM (active)
COc1ccc2c(c[n+](C)c3c4cc5c(cc4ccc23)OCO5)c1OC |  | 5.9 µM (active)
Cc1[nH]nc2ccc(-c3cncc(OC[C@@H](N)Cc4c[nH]c5ccccc45)c3)cc12 |  | 5.9 µM (active)
CC(C)(O)C=CC(=O)[C@](C)(O)[C@H]1[C@H](O)C[C@]2(C)[C@@H]3CC=C4[C@@H](C=C(O)C(=O)C4(C)C)[C@]3(C)C(=O)C[C@@]12C |  | 2.64 µM (active)
CC[C@@H]1[C@@H](C)O[C@@](O)([C@@H](C)[C@H](O)[C@H](C)[C@H]2OC(=O)C=CC=C[C@@H](C)[C@@H]([C@@H](C)[C@@H](O)[C@H](C)[C@@]3(O)C[C@H](O[C@H]4C[C@H](O)[C@H](O)[C@H](C)O4)[C@H](CC)[C@@H](C)O3)OC(=O)C=CC=C[C@@H]2C)C[C@H]1O[C@H]1C[C@H](O)[C@H](O)[C@H](C)O1 |  | 0.662 µM (active)
CC[C@@]1(O)C(=O)OCc2c1cc1n(c2=O)Cc2cc3ccccc3nc2-1 |  | 0.235 µM (active)
CCOC(=O)Nc1ccc(NCc2ccc(F)cc2)cc1N | 119 | 
CN1CCN(c2ccc([N+](=O)[O-])c3no[n+]([O-])c23)CC1 |  | 18.7 µM (active)
CCNC(=O)C[C@@H]1N=C(c2ccc(Cl)cc2)c2cc(OC)ccc2-n2c(C)nnc21 |  | 0.469 µM (active)
C[C@@H]1O[C@@H](O[C@@H]2C=C3CC[C@@H]4[C@@H](CC[C@]5(C)[C@H](c6ccc(=O)oc6)CC[C@@]45O)[C@@]3(C)CC2)[C@H](O)[C@H](O)[C@H]1O |  | 0.0235 µM (active)
CC=C(C)C(=O)O[C@H]1C(C)=C2[C@@H]3OC(=O)[C@@](C)(O)[C@@]3(O)[C@@H](OC(=O)CCC)C[C@](C)(OC(C)=O)[C@@H]2[C@@H]1OC(=O)CCCCCCC |  | 0.105 µM (active)

Assay: Quantitative High-Throughput drug screen in 47 multiple myeloma cell lines against the NCATS MIPE library collection: U266_ATCC cell viability assay (AID 1919864)
Details: U266 myeloma viability, CellTiter-Glo ATP luminescence, 48 h; series mostly up to 45.8 µM
How it was run: as §1

Compound | Potency
C[C@H]([C@H](O)CCC(C)(C)O)[C@H]1CC[C@@]2(O)C3=CC(=O)[C@@H]4C[C@@H](O)[C@@H](O)C[C@]4(C)[C@@H]3CC[C@]12C | inactive
C1=C2CCCN[C@H]2[C@@H]2C[C@H]1[C@@H]1CCCCN1C2 | inactive
Clc1ccccc1C(c1ccccc1)(c1ccccc1)n1cccn1 | 10.5 µM (active)
C[C@@H]1CC[C@H]2[C@@H](C)C(=O)O[C@@H]3O[C@@]4(C)CC[C@H]1[C@]32OO4 | inactive
CO[C@H]1CCC(O[C@H]2C[C@H]([C@]3(C)CC[C@]4(C[C@H](O)[C@@H](C)[C@@H]([C@@H](C)C=C(C)C(=O)[C@H](C)C[C@H](C)C(=O)O)O4)O3)O[C@]3(O[C@@H]([C@H]4O[C@@](O)(CO)[C@H](C)C[C@H]4C)C[C@H]3C)[C@H]2C)O[C@H]1C (some centres not stated) | 0.296 µM (active)
O=c1[nH]c2ccc(Cl)cc2c(N[C@@H]2CN3CCC2CC3)c1-c1nc2ccccc2[nH]1 | 5.9 µM (active)
CC(C)(C)[C@]1(O)C[C@@H]2OC(=O)C[C@@]23C(=O)O[C@@H]2OC(=O)[C@H](O)C213 (some centres not stated) | inactive
C[C@@H]1[C@H](O)[C@@H](C)C=CC=CCCC=CC=CC=CC=C[C@H](O[C@H]2O[C@@H](C)[C@H](O)[C@@H](N)[C@@H]2O)CC2O[C@](O)(C[C@@H](O)[C@H](O)CC[C@@H](O)C[C@@H](O)C[C@@H](O)CC(=O)O[C@H]1C)C[C@H](O)[C@H]2C(=O)O | inactive
C[C@]12COC(=O)C[C@@H]1CC[C@@H]1[C@H]2CC[C@@]2(C)[C@H]1CC[C@]2(C)O | inactive
C=C[C@@H]1CN2CCC1C[C@@H]2[C@@H](O)c1ccnc2ccccc12 (some centres not stated) | 13.2 µM (active)
C[C@H]1CCCC=CC2C[C@H](O)C[C@@H]2[C@H](O)C=CC(=O)O1 (some centres not stated) | inactive
CC1=C(O)C(=O)C=C2C1=CC=C1[C@@]2(C)CC[C@@]2(C)[C@@H]3C[C@](C)(C(=O)O)CC[C@]3(C)CC[C@]12C | 0.743 µM (active)
CCN1CCN(C(=O)Cc2ccc(Nc3ncc(F)c(Nc4ccc(C(=O)Nc5ccccc5Cl)cc4)n3)cc2)CC1 | 7.43 µM (active)
CC(C)[C@]12O[C@@H]1[C@@H]1O[C@]13[C@]1(O[C@H]1C[C@@H]1C4=C(CC[C@@]13C)C(=O)OC4)[C@H]2O | inactive
CCCC[N+]1(C)[C@H]2CC(OC(=O)[C@H](CO)c3ccccc3)C[C@H]1[C@H]1O[C@H]12 (some centres not stated) | inactive
O=C(Nc1ccncc1)C(=O)c1cn(Cc2ccc(Cl)cc2)c2ccccc12 | inactive

Compound | Potency
COCC1(CO)C(=O)C2CCN1CC2 (configuration not stated) | 2.96 µM (active)
c1ccc2c(CN3CCNCC3)cccc2c1 | inactive
C=C[C@@H]1CN2CCC1C[C@H]2[C@H](O)c1ccnc2ccccc12 (some centres not stated) | 20.9 µM (active)
CCc1c(C(=O)C(N)=O)c2c(OCC(=O)O)cccc2n1Cc1ccccc1 | inactive
C=CCON=C(C[C@H]1O[C@@H]2O[C@]3(C)CC[C@@H]4[C@H](C)CC[C@@H]([C@H]1C)[C@@]24OO3)[C@H]1O[C@@H]2O[C@]3(C)CC[C@H]4[C@H](C)CC[C@@H]([C@@H]1C)[C@@]24OO3 | 0.332 µM (active)
COc1ccc2c(c[n+](C)c3c4cc5c(cc4ccc23)OCO5)c1OC | 5.9 µM (active)
COc1cccc2c1[C@]13CCN(CC4CC4)[C@H](C2)[C@]1(OC)CCC(=O)C3 | inactive
Cc1[nH]nc2ccc(-c3cncc(OC[C@@H](N)Cc4c[nH]c5ccccc45)c3)cc12 | 0.0833 µM (active)
CC(C)(O)C=CC(=O)[C@](C)(O)[C@H]1[C@H](O)C[C@]2(C)[C@@H]3CC=C4[C@@H](C=C(O)C(=O)C4(C)C)[C@]3(C)C(=O)C[C@@]12C | 0.526 µM (active)
CC[C@@]1(O)C(=O)OCc2c1cc1n(c2=O)Cc2cc3ccccc3nc2-1 | 0.332 µM (active)
CCOC(=O)Nc1ccc(NCc2ccc(F)cc2)cc1N | 13.2 µM (active)
CN1CCN(c2ccc([N+](=O)[O-])c3no[n+]([O-])c23)CC1 | 18.7 µM (active)
CCNC(=O)C[C@@H]1N=C(c2ccc(Cl)cc2)c2cc(OC)ccc2-n2c(C)nnc21 | 0.372 µM (active)
C[C@@H]1O[C@@H](O[C@@H]2C=C3CC[C@@H]4[C@@H](CC[C@]5(C)[C@H](c6ccc(=O)oc6)CC[C@@]45O)[C@@]3(C)CC2)[C@H](O)[C@H](O)[C@H]1O | 0.0093 µM (active)
CC=C(C)C(=O)O[C@H]1C(C)=C2[C@@H]3OC(=O)[C@@](C)(O)[C@@]3(O)[C@@H](OC(=O)CCC)C[C@](C)(OC(C)=O)[C@@H]2[C@@H]1OC(=O)CCCCCCC | 0.935 µM (active)
